The panel holds about 79,000 compounds, 15% with a hit somewhere; the sample as a whole holds those more often. Unmarked numbers belong to inactive results. No stated cut-off is given here; in the data, active means growth inhibition above about 70%; inactive means the rest.
Assay: NCI Yeast Anticancer Drug Screen. Data for the mlh1 rad18 strain (AID 175)
Settings: S. cerevisiae mlh1 rad18 strain growth inhibition; at 50.0 µM; hits give high values
Procedure, shortened: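 Test agents were incubated with a yeast strain of defined genotype (DNA damage repair defect). Inhibition of growth was derived by comparison with vehicle-exposed cultures.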

Row | SMILES | growth inhibition [%]
1 | COc1cc(/C=C(\C#N)C(=O)c2ccccc2)ccc1OCc1ccccc1 | -18
2 | COC(=O)c1[nH]c(=O)c(C#N)c(C(=O)OC)c1C(=O)c1ccccc1 | 12
3 | CCCNc1ccc(C2=NCCCN2)cc1 | -1.5
4 | Nc1ccc(N)c([N+](=O)[O-])c1 | -15.2
5 | COc1cc2cc(OC(C)=O)c3cc4c(cc3c2c(OC)c1OC)OCO4 | -25.1
6 | CC(=O)OCC1OC(OC2=C(CC=C(C)C)C(=O)c3ccccc3C2=O)C(OC(C)=O)C(OC(C)=O)C1OC(C)=O (configuration not stated) | -6.6
7 | CNS(=O)(=O)c1ccc(Cl)c(Cl)c1 | -40.9
8 | CCCCC1(CC)COC(CCC)OC1 (configuration not stated) | 11.5
9 | O=C1C=C(Nc2ccc([N+](=O)[O-])cc2)c2ccccc2C1=O | -8.8
10 | C#CC(C)(O)c1ccc(Cl)cc1 (configuration not stated) | 2.65
11 | NCC(=O)CCC(=O)O | -1.4
12 | COc1ccc(C2OC(N)=C(O)C2=O)cc1OC (configuration not stated) | -31.9
13 | O=C1OC[C@H]2[C@H](c3ccc(O)c(O)c3)c3cc(O)c(O)cc3C[C@H]12 | 10.9
14 | CCN=c1cc2sc3cc(NCC)c(C)cc3nc-2cc1C | -22.6
15 | O=[N+]([O-])c1ccc(/C=C/C=C/c2ccccc2)c(Cl)c1 | -11.4
16 | CC(C)NC(=O)OCc1c(COC(=O)NC(C)C)c(-c2ccc(Cl)c(Cl)c2)n2c1SCC2 | 52.9
17 | O=[N+]([O-])c1cccc(N=Nc2ccc(O)cc2O)c1 | 20.6
